Most compounds without a hit are left out; they make up all but 2.9% or so of the library.
ATXN viability – viability counter-screen for ATXN expression inhibitors; S2 cells (HEK-293 line with an ATXN2-luciferase reporter) viability, CellTiter-Fluor protease fluorescence, 24 h; Potency, µM (series often up to 56.7 µM), usual class: cytotoxic; actives 0.49% (n = 400,000); AID 651635; further: nearly all actives have a fitted effect of over 40% in size
Nrf2 inh – Nrf2 pathway inhibition; AID 504444; actives 2.1% (n = 360,000); Potency, µM (highest dose often 46 µM), for inactives: at the top dose activity change, negative = inhibition, actives largely listed as inhibitors; A549 ARE-Fluc reporter, luciferase luminescence, 18-24 h; further: on the % scale 0 is the no-effect control and ±100 the full control effect; nearly all actives have a fitted effect of over 60% in size
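A549 ARE_Fluc cells, 5000/well, 5% FBS OPTI-MEM; compounds in dose-response, 18-24 h at 37 °C/5% CO2; CellTiter-Fluor viability read (Ex 405/Em 525), then BugLite luciferase luminescence = Nrf2 activity.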
A549 tox – A549 cytotoxicity, counter-screen for Nrf2 inhibitors; A549 ARE-Fluc cells, CellTiter-Fluor viability, 18-24 h; Potency, µM (doses to about 46 µM), inactives show at the highest dose activity change, negative = cytotoxicity, hits mostly inhibitors; actives 0.16% (n = 390,000); AID 504648; further: on the % scale 0 is the no-effect control and ±100 the full control effect
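A549 ARE-Fluc cells in 5% FBS OPTI-MEM, 5000 cells/well, rested 2 h then exposed to compounds in concentration-response for 18-24 h at 37 °C. Viability by CellTiter-Fluor fluorescence (Ex 405/Em 525) after 30 min; luciferase luminescence (BugLite, 15 min, RT) read afterwards.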
Nrf2 ARE act – activators of Nrf2 (ARE) signaling | actives 0.31% (n = 410,000) | AREc32 ARE-luciferase reporter (MCF7-derived line), luminescence, 24 h | Potency, µM (top dose mostly 46.1 µM), without a hit: at the highest dose activation, usual class: activators; further: % of control where 0% means no effect; nearly all actives have a fitted effect of over 65% in size
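AREc32 cells carrying an ARE-driven firefly luciferase, 1000 cells/well in OPTI-MEM with 5% FBS, dosed after overnight attachment and incubated 24 hr at 37 deg C. Steady-Glo luminescence read after 30 min at RT.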
ATXN2 expr inh – reduces ATXN2 reporter expression in HEK-293 cells; HEK-293 ATXN2-luciferase reporter, luminescence, 24 h; Potency, µM (doses to about 57 µM), for inactives: top-dose activity change, negative = inhibition, hits mostly inhibitors; actives 0.72% (n = 360,000); AID 1745845; further: on the % scale 0 is the no-effect control and ±100 the full control effect; nearly all actives have a fitted effect of over 55% in size
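ATXN2-luciferase reporter cells (luciferase flanked by upstream and downstream ATXN2 gene portions) were treated 24 h at 37 °C with compounds at up to 57 uM. SteadyGlo luminescence gave expression; GF-AFC fluorescence gave viability.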
The depositor's hits bear a star; i = inactive; ? = inconclusive; . = no result shown; [ ] = remark or other dose. The call rests on the fitted dose curve; in most records, active means well fitted curve in the direction sought with a large enough effect; inconclusive means small, poorly fitted or top-dose-only effect, or another doubt; inactive means no such curve, though single readings can be large; an effect the other way counts as inactive or inconclusive. Potency means the concentration at half of the fitted maximal effect.

SMILES	ATXN viability	Nrf2 inh	A549 tox	Nrf2 ARE act	ATXN2 expr inh
O=C(NCCS(=O)(=O)c1ccc(C(F)(F)F)cn1)c1ccc(Cl)cc1	.	.	.	.	2%
CCn1c(=O)cc(SCC(=O)Nc2cccc(SC)c2)c2ccccc21	i	13µM*	-23%	4%	2%
CCOC(=O)CC(NS(=O)(=O)c1cc(-c2cc(C)no2)ccc1C)c1ccc(C)cc1 (stereo unspecified)	i	?	13%	3%	?
Oc1ccc(/C=N/Nc2ccnc3cc(Cl)ccc23)c(O)c1O	i	-5%	-18%	-1%	3%
COc1ccc(Oc2ccc(/C=C/C(=O)c3ccc(O)cc3)cc2[N+](=O)[O-])cc1	.	0%	1%	?	22µM*
O=C(CCSc1nc2ccccc2s1)N/N=C/c1c(O)ccc2ccccc12	i	-16%	-28%	-1%	3.2µM*
COc1ccc2nc(C(F)(F)Cl)c(C#N)c(N)c2c1	i	21µM*	-3%	-1%	.
Cc1ccc(NC(=O)C2CCN(S(=O)(=O)c3cccc4nsnc34)CC2)cc1F	i	0%	14%	-1%	-28%
CC1(C)C(=O)Nc2ccccc2N1C(=O)Cn1ncc(Cl)c(Cl)c1=O	20µM*	10%	10%	?	.
O=S(=O)(Nc1ccc2c(c1)nc1n2CCN(Cc2ccccc2)C1)c1ccccc1	i	?	-6%	0%	-7%
C[n+]1ccccc1/C=C1\Sc2ccccc2N1CCO	i	16µM*	-20%	4%	-8%
Cc1ccc(NC(=O)Cn2c(=O)n(CCCCC(=O)NCCc3ccc(Cl)cc3)c(=O)c3ccccc32)cc1	i	6%	1%	0%	-7%
Cc1cc(NC(=O)CCS(=O)(=O)c2nc(-c3ccccc3)cc(C(F)(F)F)n2)no1	20µM*	.	-2%	-4%	?
COc1cccc(C2c3c(ncn(-c4cccc(Cl)c4)c3=N)Oc3ccc4ccccc4c32)c1 (stereo unspecified)	.	2%	5%	.	.
O=C(/C=C/c1c(F)cccc1Cl)Nc1ncccn1	i	?	-5%	7.9µM*	36%
Cc1ccc(NS(=O)(=O)c2ccc3c(c2)CCC(=O)N3)cc1F	.	-13%	1%	.	.
N#Cc1ccc(CN2CCN(C(=O)CC(NC(=O)c3ccccc3)c3ccccc3)CC2)cc1 (stereo unspecified)	i	-2%	1%	9%	15%
COc1ccc(N/N=C(/C(C)=O)N2CCCc3ccccc32)cc1	i	6.5µM*	-8%	0%	0%
COc1cccc(Nc2nc(N)nc(CCl)n2)c1	?	-5%	-9%	13µM*	?
Cc1ccc(S(=O)(=O)NCCc2csc(-c3ccc(Cl)cc3)n2)cc1	i	.	-1%	1%	?
O=C(c1ccccc1)N1CCN(c2ncnc3sc4c(c23)CCC4)CC1	i	16µM*	-4%	1%	-21%
O=C(CN1C(=O)c2ccccc2S1(=O)=O)c1ccccc1	i	.	6%	-3%	14µM*
COc1cccc(-c2ncc3ccccc3c2COC(=O)N2CCOCC2)c1	?	-8%	-10%	1%	3%
O=C(N/N=C/c1c(Cl)nc2ccccn2c1=O)c1cccnc1	i	?	4%	14µM*	.
OCCCNc1ncnc2sc(-c3ccccc3)cc12	i	?	1%	13%	-19%
SMILES	ATXN viability	Nrf2 inh	A549 tox	Nrf2 ARE act	ATXN2 expr inh
Cc1ccc(NS(=O)(=O)c2cc3c(cc2Cl)CCC(=O)N3)cc1C	.	-21%	1%	.	.
O=C(O)c1ccc2c(c1)C(=O)N([C@H](Cc1ccc(C(F)(F)F)cc1)C(=O)O)C2=O	.	14%	-1%	.	.
CSc1nc2nccc(-c3ccc(Oc4ccccc4)cc3)n2n1	i	18µM*	2%	0%	-6%
CC(=O)N1c2ccc(S(=O)(=O)N3CCC(C(=O)Nc4cccc(Cl)c4)CC3)cc2CC1C (stereo unspecified)	i	2.1µM*	-12%	-1%	.
Cn1nc(-c2ccc(OCC(=O)Nc3ccccc3)cc2)c2ccccc2c1=O	.	?	-3%	1%	.
O=C(Oc1ccc(N(Cc2cccs2)C2=NS(=O)(=O)c3ccccc32)cc1)c1ccco1	i	-22%	0%	0%	-6%
CCC(=O)NC(c1ccc([N+](=O)[O-])cc1)c1c(O)ccc2ccccc12 (stereo unspecified)	?	16µM*	?	0%	-12%
CCN1CCCC1CNC(=O)c1cc2c(-c3cccc(OC)c3)nn(C)c2s1 (stereo unspecified)	?	19%	?	6%	-3%
O=C(Nc1ccc(F)cc1)c1cccc(N2C(=O)C3C4C=CC(C4)C3C2=O)c1 (stereo unspecified)	i	-21%	-6%	0%	2%
COc1ccc(/C=N/NC(=O)c2ccc(Br)cc2)c(OC)c1	i	-6%	-3%	0%	0%
COc1ccc(-c2cc(C)cc3c2OC(CNC(=O)c2cc(C(C)C)on2)C3)nn1 (stereo unspecified)	i	.	.	.	.
CCN(CC)c1ccc2c(c1)oc(=O)c1c(Cl)cc(=O)oc12	?	16%	?	8.9µM*	?
Nc1nc(NCc2ccco2)nc(N2CCOCC2)c1[N+](=O)[O-]	i	?	-8%	?	7%
CC(C)=CCCC1(C)C=Cc2c(c(C)cc3c2[nH]c2cc(O)ccc23)O1 (stereo unspecified)	28µM*	17%	?	-2%	?
Cc1ccc(Nc2c(-c3cccnc3)nc3ccc(Cl)cn23)cc1	?	?	-10%	0%	-9%
Cc1ccccc1-n1nc(C)c2cc(C(=O)N3CCN(S(=O)(=O)c4ccc(Cl)cc4)CC3)sc21	i	13µM*	-27%	3%	-7%
COC(=O)[C@@H]1CCCN1C(=O)c1cc(NC(=O)C2CCC2)c2c(c1)nc(-c1ccncc1)n2C	i	.	.	.	.
Cc1cc(=O)[nH]c2cc(O)ccc12	i	-26%	-1%	-1%	2%
CN(Cc1ccc(F)cc1)C(=O)c1cccc(S(=O)(=O)N2CCN(c3ccc(F)cc3)CC2)c1	i	18µM*	-16%	0%	-30%
COc1ccc(C(=O)Nc2ccc(OC)c([N+](=O)[O-])c2)cc1Br	?	21µM*	-26%	0%	.
CS(=O)(=O)N(CC(=O)Nc1ccc(CC#N)cc1)c1ccc(C23CC4CC(CC(C4)C2)C3)cc1	?	15µM*	?	4%	-28%
O=C(Cn1nc(Cc2cccnc2)c2ccccc2c1=O)Nc1cccc(C(F)(F)F)c1	.	?	-1%	0%	.
COc1ccc(-c2nc(C(=O)Nc3cccc(C(C)=O)c3)nn2-c2ccccc2Cl)cc1	i	?	-1%	1%	-13%
Cc1cccc(-c2ccc3ncnc(NCc4cccs4)c3c2)c1	i	21µM*	-3%	-1%	?
O=C(Nc1cccc(Nc2ncc(Br)c(NCCc3cnc[nH]3)n2)c1)N1CCCC1	.	.	.	.	19µM*
COC(=O)c1c(C)[nH]c(C(=O)/C=C/c2ccc(C)cc2)c1C	i	2.6µM*	8%	3%	-36%
COc1ccc2oc3cc(Cl)ccc3c(=O)c2c1	i	.	.	7.9µM*	42%

From PubChem BioAssay
